Assay outcomes from PubChem BioAssay.
Dicer processing = inhibitors of human Dicer processing of pre-microRNA. cat-ELCCA pre-miR-21 Dicer processing, chemiluminescence; active compounds read high. 47,000 compounds, 6% hits. z-score at 25 µM. AID 1347074; in the data active = z-score above about 3, passing the limit was not always enough;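 also: plate controls were vehicle for no effect and no enzyme for full effect; higher signal means more uncleaved substrate so more Dicer inhibition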
An asterisk follows results filed as active. The sample as a whole holds a higher share of hits than the screen did.

SMILES	Dicer processing
Cc1nc(Nc2ncc3c(n2)CC(c2ccco2)CC3=O)nc2ccccc12 (centres undefined)	-0.59
N#C/C(=C\Nc1cc(C(F)(F)F)cc(C(F)(F)F)c1)S(=O)(=O)c1ccccc1	0.35
COC(=O)C1=C(O)CSC1=Nc1ccc(F)cc1	5.11*
COC(=O)C1=C(C)NC2=C(C(=O)CC(C)(C)C2)C1c1ccc(Cl)cc1 (centres undefined)	-0.58
O=S(=O)(Cc1nc(-c2ccc(Cl)s2)cs1)c1cccs1	0.85
Cc1ccc2nc3c(nc2c1)-c1cccc2cccc-3c12	1.85
NC(=S)Nc1c(Cl)cc(Cl)cc1Cl	-1.85
O=C(CSc1ncc(C(F)(F)F)cc1Cl)Nc1cccc(Cl)c1	3.81
CCCCOC(=O)C1=C(C)NC2=C(C(=O)CCC2)C1c1ccc(OC)c(OC)c1 (centres undefined)	-0.48
CC(C)c1ccc(NCN2C(=O)c3ccccc3C2=O)cc1	2.84
CC1CCc2oc3ccc(NS(=O)(=O)c4cccc5cccnc45)cc3c2C1 (centres undefined)	-0.24
COc1cc(CNCc2cc(Br)ccc2OC)cc(OC)c1	0.2
COc1ccc(Nc2nnns2)cc1	0.19
CC1=C(C)CC2C(=O)N(c3ccccc3F)C(=O)C2C1 (centres undefined)	4.94*
N=C(N)SCc1ccc(Cl)c(Cl)c1	-1.99
C/C(=N\NC(=S)NC(C)(C)C)c1ccc(Oc2ncc([N+](=O)[O-])s2)cc1	-1.18
CSC1=N/C(=C\c2ccccc2F)C(=O)S1	0.9
O=C(Cn1c(=O)oc2ccccc21)Nc1ccc(S(=O)(=O)Nc2nccs2)cc1	-0.57
CN1N=C2c3ccccc3CCC2C1c1ccc(F)cc1 (centres undefined)	0.59
CCOCCn1c(N2CCCN(C)CC2)nc2ccccc21	-1.19
Cc1cc(C)nc(Nc2nc3ccccc3[nH]2)n1	3.69*
CNC(=S)N/N=C/c1ccc(OC)c(Br)c1	1.22
Cc1ccn2c(-c3csc(Nc4ccc(N(C)C)cc4)n3)c(C)nc2c1	5.49*
Cc1ccc(S(=O)(=O)Oc2ccc3ccccc3c2I)cc1	-0.23
CCN(CC(O)Cn1c2ccccc2c2ccccc21)S(=O)(=O)c1ccc(C)cc1 (centres undefined)	0.77
SMILES	Dicer processing
Nc1nc(-c2cccnc2)nn1C(=O)Cc1ccccc1	8.25*
COc1cccc(NC(=O)Nc2nnc(COc3ccccc3F)s2)c1	5*
Cn1ccnc1SCC(=O)c1ccc(F)c(F)c1	0.37
COc1ccc2c(=O)c(-c3ccc(Cl)cc3)c(C(F)(F)F)oc2c1	-0.51
O=C(NCc1cccs1)c1c(F)cccc1NC(=O)C(c1ccccc1)C1CCCC1 (centres undefined)	-0.62
CN1C(=O)C(O)(CC(=O)c2cccc3ccccc23)c2ccccc21 (centres undefined)	-1.84
COc1cc(Cl)ccc1N/N=C(\C#N)C(N)=O	4.95*
CSc1nsc(SC)c1CO	-0.04
Cc1nc(Sc2nnc(-c3ccccc3)n2C)c2sc(=S)n(-c3ccccc3)c2n1	-1.71
O=C(O)CN1C(=O)c2cccc3cccc(c23)C1=O	3.69*
CC(=O)[C@@]12OC(C)(c3ccccc3)O[C@@H]1C[C@H]1[C@@H]3CCC4=CC(=O)CC[C@]4(C)[C@H]3CC[C@@]12C (some centres undefined)	-0.12
CCCOc1ccc(C2c3c(oc4ccc(F)cc4c3=O)C(=O)N2Cc2ccc3c(c2)OCO3)cc1 (centres undefined)	0.95
COc1ccc(OCc2nc(C#N)c(N3CCN(c4ccccc4)CC3)o2)cc1	3.05*
CCOc1ccc(N2C(=O)C3C(c4ccccc4C)OC4(C(=O)c5ccccc5C4=O)C3C2=O)cc1 (centres undefined)	0.16
CCSCCOC(=O)C1=C(C)NC2=C(C(=O)CCC2)C1c1ccc(F)cc1 (centres undefined)	6.41*
COc1ccc(-c2nnc(SCCC(=O)O)n2C)cc1	0.07
O=c1/c(=C/c2ccc(F)cc2)sc2nnc(-c3ccco3)n12	0.48
O=C(NNc1c(Cl)cccc1Cl)c1sccc1Cl	2.98
CC(C)N1C(=O)C(O)(CC(=O)c2ccco2)c2ccccc21 (centres undefined)	6.92*
Cc1cccc(NC(C(=O)O)c2ccccc2)c1 (centres undefined)	5.38*
COc1ccc(Cl)cc1NC(C)=O	0.03
CCOC(=O)C(=CNNC(=O)CCc1ccc(O)cc1)C(=O)OCC	-0.3
CCOc1ccccc1C1C2=C(Nc3c1c(=O)[nH]c(=O)n3CCOC)c1ccccc1C2=O (centres undefined)	1.37
O=C(O)C1CCCN1C(=O)OCC1c2ccccc2-c2ccccc21 (centres undefined)	-0.52
Cc1cc(C)c2c(n1)sc1c(=O)n(/N=C/c3ccccc3Cl)nnc12	-0.64
SMILES	Dicer processing
O=S(=O)(c1ccc(Cl)cc1)N1CCN(c2cccc(Cl)c2)CC1	3.09*
Cc1ccc(NC(=O)c2c(F)cccc2Cl)c(C(=O)Nc2ccc(F)cc2)c1	-0.18
CCCSc1nnc2c(n1)[nH]c1ccccc12	1.22
CC(O)CN1C(=O)c2cccc3cccc(c23)C1=O (centres undefined)	3.25*
Cc1cc(NC(=O)c2ccc3c(c2)OCO3)no1	19.7
COC(=O)c1c(NC(=O)c2ccccc2C(=O)O)sc2c1CCC2	3.06*
Cc1ccccc1OC1C(=O)N(Cc2ccc3c(c2)OCO3)C1c1ccc2c(c1)OCO2 (centres undefined)	0.63
CC(C)(C)OC(=O)N1CCCN(C(=O)c2cccs2)CC1	-0.34
O=c1c(=CNc2ccccc2)c(=O)c2cccc3cccc1c32	0.59
O=C(NC(=O)N1CCSCC1)c1ccccc1Cl	-0.85
CC(=O)OCC(=O)[C@@]1(O)CC[C@H]2[C@@H]3CCC4=CC(=O)CC[C@]4(C)[C@H]3C(=O)C[C@@]21C	0.44
COC(=O)CN(c1nc(C)cc(OC)n1)S(=O)(=O)c1ccccc1	0.86
CCOC(=O)CN(C(=O)COc1nc(-c2ccccc2)cc(C)c1C#N)c1ccccc1C	3.49*
O=S1(=O)CCN(Cc2ccc(NS(=O)(=O)c3cccs3)cc2)CC1	-4.43
CCOC(=O)NC(NCc1ccccc1)(C(=O)OCC)C(F)(F)F (centres undefined)	-0.48
C=C[C@H]1CN2CC[C@H]1C[C@@H]2[C@@H](O)c1ccnc2ccc(OC)cc12	0.7
O=C(Nc1c(C(=O)c2ccc(F)cc2)oc2ccccc12)c1ccco1	-0.64
CC(=O)Nc1ccccc1OCCN(Cc1ccccc1)C(=S)NCCC1=CCCCC1	1.99
Brc1ccc2c(c1)CN(Cc1ccccc1)CO2	4.45*
COc1cccc2c1OC(c1ccncc1)N1N=C(c3cc(C)ccc3O)CC21 (centres undefined)	2.54
FC(F)(F)c1ccc(-c2nnc(-c3ccc4nccnc4c3)o2)cc1	-0.74
Cc1cc2c(NC(=O)CC(C)(C)CC(=O)O)cccc2nn1	-1.62
CSc1sc(Br)c2c1/C(=N/OC(=O)c1ccc(Cl)cc1)CC(C)(C)C2	0.2
O=C1OCc2ccc(NC(=O)c3sccc3Cl)cc21	-1.93
CCn1c2ccccc2c2cc(CN3CCC(N4CCCCC4)CC3)ccc21	-0.94
COc1ccc(C2=NN3C(C2)c2ccccc2OC3c2ccc(C)cc2)cc1OC (centres undefined)	21.1
CC(=O)Cn1cnc2c(sc3nc(C)cc(C)c32)c1=O	0.8
CN(C)C(=O)N1CCN(S(=O)(=O)c2ccc(Cl)cc2)CC1	0.7
FC(F)(F)c1ccc(Nc2n[nH]c(=S)s2)cc1	-1.42
